What all share (experiment): DAPPL (digital affinity profiling via proximity ligation, sequencing); 10 mM Tris-HCl pH 7.5, 50 mM NaCl, 1 mM DTT, 4% glycerol, room temperature, 30 min; GST-TFs on glutathione beads, 16-mer random dsDNA library, 0.1% formaldehyde crosslink after washing; high values mean tight binding
One test has as its target T1, FEV (Homo sapiens, UniProt Q99581 1-238).
T1 sequence: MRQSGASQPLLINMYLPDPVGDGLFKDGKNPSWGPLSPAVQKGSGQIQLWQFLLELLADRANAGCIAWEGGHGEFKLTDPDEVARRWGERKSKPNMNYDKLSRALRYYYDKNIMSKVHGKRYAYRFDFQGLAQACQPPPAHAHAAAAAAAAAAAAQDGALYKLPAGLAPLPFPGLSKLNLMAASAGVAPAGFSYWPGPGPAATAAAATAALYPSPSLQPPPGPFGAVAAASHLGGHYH
Conditions: protein: recombinant; tags: N-terminal GST; dsDNA, one strand shown. A digest of the protocol:
(§1)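 After expression in yeast as GST fusions, human transcription factors were bound to glutathione beads, DNA-barcoded and mixed with a tag-only sample. The pools were incubated with 200 nmole of a 16-mer random double-stranded DNA library in Tris/NaCl/DTT/glycerol buffer (30 min, room temperature), washed and crosslinked with 0.1% formaldehyde. Proximity ligation with BsaI/T4 ligase ran for 1 h at 37 °C, before PCR amplification and sequencing on an Illumina NextSeq500. Binding signal is a hexamer's read frequency for a factor divided by its frequency for the tag-only sample.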

A further test deals with ETV5 (Homo sapiens, UniProt P41161 1-510). Conditions: protein: recombinant; tags: N-terminal GST; dsDNA, one strand shown. The gist of the method: as §1
Chain of ETV5 (P41161 whole entry): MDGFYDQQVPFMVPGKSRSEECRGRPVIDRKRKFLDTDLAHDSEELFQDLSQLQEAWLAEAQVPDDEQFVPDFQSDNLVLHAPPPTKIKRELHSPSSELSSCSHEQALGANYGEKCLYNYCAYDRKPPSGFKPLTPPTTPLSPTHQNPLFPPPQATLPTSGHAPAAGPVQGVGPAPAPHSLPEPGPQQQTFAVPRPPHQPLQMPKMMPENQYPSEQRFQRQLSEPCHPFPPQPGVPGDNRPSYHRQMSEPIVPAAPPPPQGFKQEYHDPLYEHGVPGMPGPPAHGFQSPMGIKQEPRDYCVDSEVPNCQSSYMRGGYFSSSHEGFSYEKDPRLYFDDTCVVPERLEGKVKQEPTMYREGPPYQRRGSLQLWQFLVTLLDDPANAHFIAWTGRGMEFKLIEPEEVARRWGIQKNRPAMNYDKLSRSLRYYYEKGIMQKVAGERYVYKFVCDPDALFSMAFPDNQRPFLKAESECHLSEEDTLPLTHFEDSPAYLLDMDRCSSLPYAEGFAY
The next test addresses HSF1 (Homo sapiens, UniProt Q00613 1-529). Conditions: protein: recombinant; tags: N-terminal GST; chain copies: 3; dsDNA, one strand shown. The gist of the method:
as §1

The target in another test is T2, SPIC (Homo sapiens, UniProt Q8N5J4 1-248).
T2 sequence: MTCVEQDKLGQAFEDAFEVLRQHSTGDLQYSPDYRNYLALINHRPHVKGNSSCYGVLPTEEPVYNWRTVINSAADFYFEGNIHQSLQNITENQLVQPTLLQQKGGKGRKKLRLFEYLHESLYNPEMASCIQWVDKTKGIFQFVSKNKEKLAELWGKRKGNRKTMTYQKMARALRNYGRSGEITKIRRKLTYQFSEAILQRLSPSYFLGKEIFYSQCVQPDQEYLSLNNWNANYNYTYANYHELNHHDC
To be noted: protein: recombinant; tags: N-terminal GST; dsDNA, one strand shown. The gist of the method:
as §1

Another test concerns the target ELF4 (Homo sapiens, UniProt Q99607 1-663). To be noted: protein: recombinant; tags: N-terminal GST; dsDNA, one strand shown. The gist of the method:
as §1

For a further test, the target named is T3, ELK4 (Homo sapiens, UniProt P28324-2 1-405).
T3 sequence: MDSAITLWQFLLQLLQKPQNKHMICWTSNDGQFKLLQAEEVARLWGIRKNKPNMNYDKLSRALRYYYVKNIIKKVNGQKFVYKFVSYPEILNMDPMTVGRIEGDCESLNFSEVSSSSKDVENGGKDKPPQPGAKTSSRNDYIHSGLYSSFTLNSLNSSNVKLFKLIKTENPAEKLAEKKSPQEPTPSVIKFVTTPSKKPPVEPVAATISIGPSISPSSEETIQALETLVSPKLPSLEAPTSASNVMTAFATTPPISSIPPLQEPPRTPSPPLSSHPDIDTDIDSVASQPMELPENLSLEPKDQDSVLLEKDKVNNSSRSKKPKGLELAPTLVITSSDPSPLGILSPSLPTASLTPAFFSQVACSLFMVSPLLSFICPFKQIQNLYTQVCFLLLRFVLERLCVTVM
To be noted: protein: recombinant; tags: N-terminal GST; dsDNA, one strand shown. The gist of the method:
as §1

Another test deals with T4, ETV2 (Homo sapiens, UniProt O00321 1-342).
T4 sequence: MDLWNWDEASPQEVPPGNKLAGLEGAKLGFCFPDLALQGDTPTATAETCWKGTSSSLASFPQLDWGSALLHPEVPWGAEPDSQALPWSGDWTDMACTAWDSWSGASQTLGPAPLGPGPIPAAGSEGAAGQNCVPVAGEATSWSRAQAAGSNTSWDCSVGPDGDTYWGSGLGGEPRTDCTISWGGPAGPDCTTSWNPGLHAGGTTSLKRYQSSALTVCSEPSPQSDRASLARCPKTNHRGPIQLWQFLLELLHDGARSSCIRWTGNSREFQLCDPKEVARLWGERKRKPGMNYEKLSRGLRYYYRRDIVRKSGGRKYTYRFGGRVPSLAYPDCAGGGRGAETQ
To be noted: protein: recombinant; tags: N-terminal GST; dsDNA, one strand shown. The gist of the method: as §1

The target of the next test is T5, ELF3 (Homo sapiens, UniProt P78545 1-371).
T5 sequence: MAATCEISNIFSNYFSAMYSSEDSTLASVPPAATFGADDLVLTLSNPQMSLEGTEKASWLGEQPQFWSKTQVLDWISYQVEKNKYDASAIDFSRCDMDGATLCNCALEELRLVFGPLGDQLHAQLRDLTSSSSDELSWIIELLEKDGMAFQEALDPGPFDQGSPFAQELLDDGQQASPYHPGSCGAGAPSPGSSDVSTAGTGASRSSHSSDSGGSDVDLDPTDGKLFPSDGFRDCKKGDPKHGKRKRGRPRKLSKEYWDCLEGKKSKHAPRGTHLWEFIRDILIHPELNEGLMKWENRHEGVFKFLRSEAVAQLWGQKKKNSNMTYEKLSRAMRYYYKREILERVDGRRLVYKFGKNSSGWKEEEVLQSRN
Conditions: protein: recombinant; tags: N-terminal GST; dsDNA, one strand shown. A digest of the protocol:
as §1

The target in the next test is CRX (Homo sapiens, UniProt O43186 1-299). To be noted: protein: recombinant; tags: N-terminal GST; dsDNA, one strand shown. A digest of the protocol:
as §1

For the next test, the target named is ETV1 (Homo sapiens, UniProt P50549 1-477). Conditions: protein: recombinant; tags: N-terminal GST; dsDNA, one strand shown. The gist of the method: as §1
Chain of ETV1 (P50549 whole entry): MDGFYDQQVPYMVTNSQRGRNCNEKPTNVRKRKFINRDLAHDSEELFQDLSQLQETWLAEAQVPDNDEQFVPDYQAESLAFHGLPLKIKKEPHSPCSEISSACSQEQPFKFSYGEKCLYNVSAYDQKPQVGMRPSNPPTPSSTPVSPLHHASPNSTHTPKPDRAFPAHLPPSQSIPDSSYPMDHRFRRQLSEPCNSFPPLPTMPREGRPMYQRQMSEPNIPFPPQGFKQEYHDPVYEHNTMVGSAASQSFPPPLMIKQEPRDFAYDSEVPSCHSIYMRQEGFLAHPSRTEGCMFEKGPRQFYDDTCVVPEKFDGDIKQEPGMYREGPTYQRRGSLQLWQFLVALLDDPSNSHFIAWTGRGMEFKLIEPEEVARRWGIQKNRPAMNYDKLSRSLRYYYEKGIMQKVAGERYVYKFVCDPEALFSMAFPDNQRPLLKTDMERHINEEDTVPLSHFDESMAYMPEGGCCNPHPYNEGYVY
In the next test the target is T6, ERF (Homo sapiens, UniProt P50548 1-548).
T6 sequence: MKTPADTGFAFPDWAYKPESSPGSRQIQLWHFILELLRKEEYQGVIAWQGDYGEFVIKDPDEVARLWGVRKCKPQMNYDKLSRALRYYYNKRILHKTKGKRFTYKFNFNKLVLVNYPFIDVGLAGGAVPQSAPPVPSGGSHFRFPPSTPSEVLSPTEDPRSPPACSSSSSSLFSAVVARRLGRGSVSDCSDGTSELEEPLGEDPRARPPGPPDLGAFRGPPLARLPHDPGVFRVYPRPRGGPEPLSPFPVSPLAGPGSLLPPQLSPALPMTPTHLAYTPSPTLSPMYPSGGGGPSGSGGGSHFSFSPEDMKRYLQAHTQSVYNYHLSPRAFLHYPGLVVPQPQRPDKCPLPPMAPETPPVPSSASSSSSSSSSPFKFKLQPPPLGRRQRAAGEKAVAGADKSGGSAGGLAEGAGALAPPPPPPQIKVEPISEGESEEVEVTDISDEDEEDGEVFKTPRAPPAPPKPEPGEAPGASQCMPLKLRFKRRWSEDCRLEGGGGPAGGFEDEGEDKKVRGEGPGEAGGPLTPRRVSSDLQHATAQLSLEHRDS
Conditions: protein: recombinant; tags: N-terminal GST; dsDNA, one strand shown. The gist of the method: as §1

The target of a further test is T7, ETV3L (Homo sapiens, UniProt Q6ZN32 1-361).
T7 sequence: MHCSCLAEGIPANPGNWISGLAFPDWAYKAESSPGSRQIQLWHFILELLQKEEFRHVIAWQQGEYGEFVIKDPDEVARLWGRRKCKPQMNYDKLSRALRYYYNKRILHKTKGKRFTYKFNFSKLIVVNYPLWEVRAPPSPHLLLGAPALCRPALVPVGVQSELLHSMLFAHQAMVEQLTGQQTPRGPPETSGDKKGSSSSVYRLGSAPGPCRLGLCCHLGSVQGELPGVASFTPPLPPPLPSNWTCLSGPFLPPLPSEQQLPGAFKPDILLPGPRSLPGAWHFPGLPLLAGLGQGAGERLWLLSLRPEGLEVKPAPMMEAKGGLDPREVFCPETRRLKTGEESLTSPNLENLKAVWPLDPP
Conditions: protein: recombinant; tags: N-terminal GST; dsDNA, one strand shown. A digest of the protocol:
as §1

A further test deals with T8, ETS2 (Homo sapiens, UniProt P15036 1-469).
T8 sequence: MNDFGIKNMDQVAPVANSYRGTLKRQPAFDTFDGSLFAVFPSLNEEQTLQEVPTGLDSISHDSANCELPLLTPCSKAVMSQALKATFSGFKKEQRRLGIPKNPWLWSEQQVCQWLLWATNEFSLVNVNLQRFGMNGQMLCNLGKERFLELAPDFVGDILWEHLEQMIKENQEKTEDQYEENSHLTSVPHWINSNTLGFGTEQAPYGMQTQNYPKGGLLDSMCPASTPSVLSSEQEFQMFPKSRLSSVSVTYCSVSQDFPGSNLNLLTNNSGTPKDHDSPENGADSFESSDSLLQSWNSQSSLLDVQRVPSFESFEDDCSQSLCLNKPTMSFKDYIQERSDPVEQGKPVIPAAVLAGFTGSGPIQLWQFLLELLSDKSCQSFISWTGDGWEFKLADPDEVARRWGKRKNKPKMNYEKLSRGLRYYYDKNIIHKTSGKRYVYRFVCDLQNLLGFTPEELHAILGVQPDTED
To be noted: protein: recombinant; tags: N-terminal GST; dsDNA, one strand shown. The gist of the method: as §1

The target of the next test is T9, SPDEF (Homo sapiens, UniProt O95238 1-335).
T9 sequence: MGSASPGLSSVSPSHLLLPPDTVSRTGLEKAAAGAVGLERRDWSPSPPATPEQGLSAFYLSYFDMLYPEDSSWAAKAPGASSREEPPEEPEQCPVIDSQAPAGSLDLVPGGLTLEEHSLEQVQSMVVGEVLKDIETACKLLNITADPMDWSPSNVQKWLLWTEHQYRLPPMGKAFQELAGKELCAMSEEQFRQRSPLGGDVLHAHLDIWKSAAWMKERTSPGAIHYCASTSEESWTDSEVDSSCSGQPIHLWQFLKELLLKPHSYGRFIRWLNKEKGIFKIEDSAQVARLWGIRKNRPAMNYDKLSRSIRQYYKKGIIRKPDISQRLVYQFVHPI
Conditions: protein: recombinant; tags: N-terminal GST; dsDNA, one strand shown. A digest of the protocol: as §1

The target in a further test is T10, ETV7 (Homo sapiens, UniProt Q9Y603 1-341).
T10 sequence: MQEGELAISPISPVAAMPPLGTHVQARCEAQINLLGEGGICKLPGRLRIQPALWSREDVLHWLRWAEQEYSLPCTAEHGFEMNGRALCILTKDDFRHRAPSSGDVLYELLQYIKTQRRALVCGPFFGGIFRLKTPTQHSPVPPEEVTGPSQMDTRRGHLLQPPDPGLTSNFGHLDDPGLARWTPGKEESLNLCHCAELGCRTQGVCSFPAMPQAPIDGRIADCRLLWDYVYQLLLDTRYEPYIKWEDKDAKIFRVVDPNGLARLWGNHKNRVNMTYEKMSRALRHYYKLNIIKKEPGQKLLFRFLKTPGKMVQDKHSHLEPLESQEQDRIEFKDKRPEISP
To be noted: protein: recombinant; tags: N-terminal GST; dsDNA, one strand shown. The gist of the method:
as §1

The next test has as its target T11, ELF5 (Homo sapiens, UniProt Q9UKW6-2 1-255).
T11 sequence: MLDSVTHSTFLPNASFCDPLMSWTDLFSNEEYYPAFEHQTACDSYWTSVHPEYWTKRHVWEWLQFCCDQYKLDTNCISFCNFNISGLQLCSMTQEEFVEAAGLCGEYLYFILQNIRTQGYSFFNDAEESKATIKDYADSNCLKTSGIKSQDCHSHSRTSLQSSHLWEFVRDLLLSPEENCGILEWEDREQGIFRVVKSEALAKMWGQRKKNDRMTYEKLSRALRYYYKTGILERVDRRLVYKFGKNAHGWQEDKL
To be noted: protein: recombinant; tags: N-terminal GST; dsDNA, one strand shown. A digest of the protocol:
as §1

The next test deals with T12, ETV3 (Homo sapiens, UniProt P41162-2 1-143).
T12 sequence: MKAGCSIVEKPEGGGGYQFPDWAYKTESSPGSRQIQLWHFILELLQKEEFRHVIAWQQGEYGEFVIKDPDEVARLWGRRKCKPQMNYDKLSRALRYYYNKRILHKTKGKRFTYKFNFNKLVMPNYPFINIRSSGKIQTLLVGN
Conditions: protein: recombinant; tags: N-terminal GST; dsDNA, one strand shown. A digest of the protocol:
as §1

Another test addresses ETV6 (Homo sapiens, UniProt P41212 1-452). To be noted: protein: recombinant; tags: N-terminal GST; dsDNA, one strand shown. The gist of the method:
as §1

Chain of ETV6 (P41212 whole entry): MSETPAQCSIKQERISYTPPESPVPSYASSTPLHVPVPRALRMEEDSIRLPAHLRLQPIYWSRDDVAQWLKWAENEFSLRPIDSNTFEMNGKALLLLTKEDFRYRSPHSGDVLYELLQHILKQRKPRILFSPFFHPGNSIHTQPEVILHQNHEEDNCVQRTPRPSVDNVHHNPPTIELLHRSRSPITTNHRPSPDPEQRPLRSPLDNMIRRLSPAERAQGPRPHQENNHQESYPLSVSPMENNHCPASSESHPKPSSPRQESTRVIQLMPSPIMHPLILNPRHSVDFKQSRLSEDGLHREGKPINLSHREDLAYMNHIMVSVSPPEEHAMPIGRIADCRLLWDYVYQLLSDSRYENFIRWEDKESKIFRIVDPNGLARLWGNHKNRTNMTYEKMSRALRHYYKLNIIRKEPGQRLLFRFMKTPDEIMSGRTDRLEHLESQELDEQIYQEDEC
Chain of ELF4 (Q99607 whole entry): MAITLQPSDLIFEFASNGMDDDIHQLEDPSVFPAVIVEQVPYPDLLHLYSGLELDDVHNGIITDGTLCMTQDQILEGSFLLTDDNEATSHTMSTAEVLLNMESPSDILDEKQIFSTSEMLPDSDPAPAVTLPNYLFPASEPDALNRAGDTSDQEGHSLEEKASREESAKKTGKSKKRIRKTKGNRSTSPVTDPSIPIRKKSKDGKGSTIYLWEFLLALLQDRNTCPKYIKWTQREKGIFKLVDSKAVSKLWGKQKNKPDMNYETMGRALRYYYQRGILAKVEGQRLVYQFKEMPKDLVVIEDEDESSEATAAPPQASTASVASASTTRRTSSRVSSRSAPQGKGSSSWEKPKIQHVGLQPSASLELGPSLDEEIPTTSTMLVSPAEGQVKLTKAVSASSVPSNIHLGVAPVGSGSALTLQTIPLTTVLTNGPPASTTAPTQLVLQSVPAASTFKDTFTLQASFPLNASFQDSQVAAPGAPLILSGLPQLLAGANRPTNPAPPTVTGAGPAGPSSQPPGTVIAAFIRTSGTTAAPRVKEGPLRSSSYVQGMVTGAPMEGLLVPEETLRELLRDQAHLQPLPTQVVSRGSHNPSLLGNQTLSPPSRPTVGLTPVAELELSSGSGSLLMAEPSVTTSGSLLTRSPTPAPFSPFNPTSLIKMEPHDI
Chain of CRX (O43186 whole entry): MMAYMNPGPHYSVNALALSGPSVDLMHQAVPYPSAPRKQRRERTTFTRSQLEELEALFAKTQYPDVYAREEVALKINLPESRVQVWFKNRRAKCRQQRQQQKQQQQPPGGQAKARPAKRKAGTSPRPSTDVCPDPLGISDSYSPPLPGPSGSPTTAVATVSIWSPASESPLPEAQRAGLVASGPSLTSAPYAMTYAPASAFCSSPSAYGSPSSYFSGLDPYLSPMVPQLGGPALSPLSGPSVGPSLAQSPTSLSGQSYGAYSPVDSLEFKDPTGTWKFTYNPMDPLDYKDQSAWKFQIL
Chain of HSF1 (Q00613 whole entry): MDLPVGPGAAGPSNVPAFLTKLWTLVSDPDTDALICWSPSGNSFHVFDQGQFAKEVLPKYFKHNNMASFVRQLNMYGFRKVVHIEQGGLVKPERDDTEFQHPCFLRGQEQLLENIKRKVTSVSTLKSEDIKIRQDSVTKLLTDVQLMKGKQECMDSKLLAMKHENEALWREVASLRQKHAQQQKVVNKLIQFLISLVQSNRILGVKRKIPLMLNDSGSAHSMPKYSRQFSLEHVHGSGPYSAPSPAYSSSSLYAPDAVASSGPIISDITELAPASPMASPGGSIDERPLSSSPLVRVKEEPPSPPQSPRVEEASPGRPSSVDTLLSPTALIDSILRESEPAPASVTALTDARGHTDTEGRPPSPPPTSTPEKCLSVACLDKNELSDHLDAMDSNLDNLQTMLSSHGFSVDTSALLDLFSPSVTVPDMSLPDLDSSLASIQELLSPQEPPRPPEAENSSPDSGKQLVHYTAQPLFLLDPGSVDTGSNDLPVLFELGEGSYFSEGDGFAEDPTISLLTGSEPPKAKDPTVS

With TCCGAA, the binding signal with FEV was 1.24 fold enrichment (6-mer frequency, TF over GST control); with ETV5, 1.31 fold enrichment (6-mer frequency, TF over GST control); with HSF1, 1.48 fold enrichment (6-mer frequency, TF over GST control); in the test with SPIC, 1.43 fold enrichment (6-mer frequency, TF over GST control); in the test with ELF4, 1.21 fold enrichment (6-mer frequency, TF over GST control); with ELK4, 1.23 fold enrichment (6-mer frequency, TF over GST control). In addition, the binding signal with ETV2 is 1.46 fold enrichment (6-mer frequency, TF over GST control); with ELF3, 1.1 fold enrichment (6-mer frequency, TF over GST control); with CRX, 1.28 fold enrichment (6-mer frequency, TF over GST control); with ETV1, 1.19 fold enrichment (6-mer frequency, TF over GST control); in the test with ERF it was 1.36 fold enrichment (6-mer frequency, TF over GST control); in the test with ETV3L, 1.32 fold enrichment (6-mer frequency, TF over GST control). The binding signal with ETS2 is 1.23 fold enrichment (6-mer frequency, TF over GST control); in the test with SPDEF it was 1.29 fold enrichment (6-mer frequency, TF over GST control); with ETV7, 1.25 fold enrichment (6-mer frequency, TF over GST control); in the test with ELF5 it was 1.25 fold enrichment (6-mer frequency, TF over GST control); with ETV3 it was 1.15 fold enrichment (6-mer frequency, TF over GST control); with ETV6, 1.37 fold enrichment (6-mer frequency, TF over GST control).

Values taken from PMC7862700, “An all-to-all approach to the identification of sequence-specific readers for epigenetic DNA modifications on cytosine”.
